# JMJD2A Tudor inh = blocks the human JMJD2A Tudor domain; AlphaScreen JMJD2A-Tudor / H3K4me3 peptide binding; Potency, µM (series often up to 114 µM), most hits filed as inhibitors; 4.4% of 390,000 active; further: nearly all actives have a fitted effect of over 50% in size
# BAZ2B inh = inhibitors of human BAZ2B bromodomain; AlphaScreen BAZ2B-H3K14Ac peptide displacement; Potency, µM (series often up to 114 µM), usual class: inhibitors; 4.4% of 360,000 active; AID 504333; further: nearly all actives have a fitted effect of over 60% in size
#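 In this displacement format the biotinylated H3(5-23) peptide acetylated at Lys14 serves as ligand at 50 nM, with BAZ2B at 50 nM in PBS pH 7.4 containing 0.01% Tween-20. Donor and acceptor beads are 10 ug/mL final.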
# Six1-Eya2 blk = blocks human Six1 binding to Eya2 | activity change, % (no concentration beside the values) | AID 651725 | 0.56% of 360,000 active | AlphaScreen GST-Six1/His-Eya2 binding, biochemical; hits give low values; in the data active means activity change below about -65%; inconclusive means mostly about -30% to -63%
#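 Homogeneous AlphaScreen proximity assay pairing GST-Six1 with His-tagged Eya2 (added as 5X mix: 250 nM and 500 nM) in 50 mM Tris pH 8.0, 300 mM NaCl, 1 mM TCEP. Glutathione donor and nickel acceptor beads; 1 h, 37 °C, dark.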
# HP1b chromo inh = inhibitors of HP1-beta chromodomain binding to methylated histone tails; P83916; AlphaScreen HP1-beta / biotin-H3K9me3 peptide binding; AID 540317; Potency, µM (top dose mostly 114 µM), hits mostly inhibitors; 0.56% of 390,000 active; further: nearly all actives have a fitted effect of over 70% in size
# Target sequence (P83916 whole entry, looked up): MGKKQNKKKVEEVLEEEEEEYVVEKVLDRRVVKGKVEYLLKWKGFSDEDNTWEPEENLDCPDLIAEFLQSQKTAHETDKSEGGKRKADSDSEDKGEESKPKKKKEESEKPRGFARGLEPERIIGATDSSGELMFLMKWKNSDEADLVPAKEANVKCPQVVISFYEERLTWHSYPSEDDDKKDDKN
#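 HP1-beta protein (50 nM final) preincubated 30 min at room temperature with biotinylated H3(1-18)K9me3 peptide (50 nM) in PBS pH 7.4, 0.01% Tween-20, then compound added for 30 min. AlphaScreen streptavidin donor/nickel chelate acceptor beads (10 ug/mL final), 30 min dark, luminescence read.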
# CtBP-E1A inh = blocks the CtBP interaction with E1A. activity change, % (concentration not given with the values). AlphaScreen GST-E1A/His-CtBP binding, 1536-well; hits give low values. AID 651724. 0.49% of 340,000 active; in the data active means activity change below about -65%; inconclusive means mostly about -30% to -63%
#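 In 5 uL wells, 23 nL compound meets equimolar GST-E1A and His-CtBP (5X stock 125 nM each) for 2 h, 37 °C. Beads (5X, 50 ug/mL) then 1 h, 37 °C, dark.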
# G9a block = G9a (human) methyltransferase inhibition; AID 504332; 8.8% of 350,000 active; G9a H3K9 monomethylation, AlphaScreen, 2 h; Potency, µM (doses to about 102 µM), most hits filed as inhibitors; Q96KQ7; further: nearly all actives have a fitted effect of over 75% in size
# Target sequence (Q96KQ7 913-1193 limits assumed): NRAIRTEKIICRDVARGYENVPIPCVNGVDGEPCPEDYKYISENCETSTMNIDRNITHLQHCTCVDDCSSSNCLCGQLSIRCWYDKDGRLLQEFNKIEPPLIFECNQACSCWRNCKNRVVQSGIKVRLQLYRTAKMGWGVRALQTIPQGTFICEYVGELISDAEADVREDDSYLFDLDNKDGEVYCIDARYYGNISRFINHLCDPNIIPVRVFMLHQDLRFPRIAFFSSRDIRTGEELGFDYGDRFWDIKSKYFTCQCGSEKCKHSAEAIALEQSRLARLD
#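 Signal arises when biotinylated H3K9 peptide, once monomethylated, bridges streptavidin donor and antibody-captured acceptor beads. Enzyme at 20 nM was preincubated 15 min with test compounds; peptide 500 nM and SAM 20 uM then reacted for 2 h.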
# Hits are given with their value; – = inactive; ? = inconclusive; · = no result shown; [ ] = dose if it differs, or a comment. Shown are actives, neighbours in structure and some others; about 10% of the full set was active somewhere. Unless noted, the call rests on the fitted dose curve; in most records, active means well fitted inhibition curve with a large enough effect; inconclusive means small, poorly fitted or top-dose-only effect; inactive means no such curve, though single readings can be large or run the other way.
SMILES,JMJD2A Tudor inh,BAZ2B inh,Six1-Eya2 blk,HP1b chromo inh,CtBP-E1A inh,G9a block
O=C(COc1ccccc1)NCCc1cnc[nH]1,–,–,–,–,–,–
CC(=O)CC(c1ccccc1[N+](=O)[O-])c1c(O)c2ccccc2oc1=O (stereo not drawn),–,–,–,–,–,50µM
Oc1c(Cl)c(Cl)c(Cl)c(Cl)c1Cl,56.2µM,·,–,–,–,·
O=C(C(=O)N1CCc2ccccc2C1)c1cn(CC(=O)N2CCCCC2)c2ccccc12,–,–,–,–,–,39.8µM
S=C(S)N1CCCC1,–,–,–,–,–,0.71µM
CC/C(=N\NC(=O)Nc1ccccc1)c1c(O)n(Cc2ccccc2)c(=O)[nH]c1=O,–,–,–,–,–,–
O=C1CC(=O)N(c2cccc(Br)c2)C(=O)N1,?,–,–,–,–,56µM
CN1C2CCC1CC(OC(=O)c1cccc(O)c1)C2 (stereo not drawn),–,·,–,–,–,·
CCC1CN2CCc3cc(OC)c(OC)cc3C2CC1CC1NCCc2cc(OC)c(OC)cc21 (stereo not drawn),·,·,·,·,·,–[2.33 µM]
O=c1[nH]c(=S)[nH]c(O)c1N=Nc1ccc(SC(F)F)cc1,–,–,–,–,–,45µM
CCC(CC)c1nnc(NC(=O)CC(C)c2ccccc2)s1 (stereo not drawn),–,–,–,–,–,?
NC(Cc1ccccc1)c1nc2ccccc2[nH]1 (stereo not drawn),?,?,–,–,–,?
O=C1N=C(N2CCCCC2)SC1=C1CCCCC1,–,–,–,–,–,25.1µM
C=CCn1c(=O)c(C=Nc2cccc([N+](=O)[O-])c2)c(O)n(CCCC)c1=O,?,–,–,–,–,70.8µM
C[S+](CC[C@H](N)C(=O)O)C[C@H]1O[C@@H](n2cnc3c(N)ncnc32)[C@H](O)[C@@H]1O (stereo partly drawn),12.6µM,–,–,–,–,3.55µM
Cc1ccc(C(=O)COC(=O)c2cccc(NC(=O)c3ccc(Br)cc3)c2)cc1,–,–,·,–,·,?
Oc1ccccc1O,39.8µM,–,–,?,–,1.78µM
CCN1C(=O)/C(=C/c2ccc(N(CC)CC)cc2OC)C(=O)NC1=S,–,?,–,–,–,35.5µM
C=CCn1c(O)c(N=Nc2c(C)n(C)n(-c3ccccc3)c2=O)c(=O)[nH]c1=S,25.1µM,7.08µM,-91.1,–,-86.9,0.794µM
COc1cccc(NC(=O)Cn2cc(C(=O)c3ccccc3)c3ccccc32)c1,–,–,·,–,·,–
CC(C)NS(=O)(=O)c1ccc(OCC(=O)N2CCN(Cc3ccccc3)CC2)cc1,–,·,–,–,–,·
Cc1ccccc1N1C(=O)NC(=O)/C(=C\c2ccc3c(c2)CCCN3Cc2ccccc2)C1=O,50µM,35µM,–,?,–,10µM
O=c1[nH]c(=O)n(CCC2=CCCCC2)c(O)c1C=NCc1cccnc1,–,–,–,–,–,50µM
CC(C)c1ccc(NC(=O)CN2C(=O)CN=C(c3ccccc3)c3ccccc32)cc1,–,·,·,–,·,–
COc1ccccc1C=C1C(=O)NC(=S)NC1=O,20µM,·,–,?,–,·
SMILES,JMJD2A Tudor inh,BAZ2B inh,Six1-Eya2 blk,HP1b chromo inh,CtBP-E1A inh,G9a block
O=C(N/N=C1/CN2CCC1CC2)c1cccc(O)c1,45µM,?,–,–,–,10µM
C[N+]1(CC(COCc2ccccc2)OC(=O)Cc2ccccc2)CCOCC1 (stereo not drawn),?,–,–,–,–,8.9µM
COc1ccc(CCNCc2ccc(SC)cc2)cc1,–,–,–,–,–,·
COc1ccc(N2CC(C(=O)NCc3ccco3)CC2=O)cc1 (stereo not drawn),?,–,–,–,–,18µM
C=CCn1c(O)c(C=Nc2ccc(Cc3ccncc3)cc2)c(=O)[nH]c1=S,?,?,–,–,–,–[0.501 µM]
C=C[C@H](Cc1ccccc1)N(Cc1ccccc1)S(=O)(=O)N(Cc1ccccc1)[C@H](C=C)Cc1ccccc1,–,·,–,–,–,·
O=C1NC(=S)NC(=O)C1=Cc1cccn1-c1ccc(O)cc1,25µM,–,?,?,–,7.1µM
Cc1ccc(S(=O)(=O)NP(=O)(Oc2ccccc2)Oc2ccccc2)cc1,?,–,–,–,–,56µM
Nc1ccc2cc(Br)ccc2c1,?,·,–,?,–,50.1µM
O=C(/C=C/c1ccccc1)c1c(O)n(CCc2ccccc2)c(=O)[nH]c1=O,–,–,–,–,–,–
COc1ccc(CNCC(=O)N2CCC3(CC2)OCCO3)cc1,13µM,35µM,–,?,–,22µM
CCC1(C)CC(C(N)=S)CCO1 (stereo not drawn),56µM,?,–,?,–,–[12.7 µM]
Cc1[nH]c(=S)c(C#N)c2c1CCCC2,20µM,?,–,–,–,1.78µM
O=CC1=C(N2CCOCC2)/C(=C\c2ccccc2)CC1,–,–,–,–,–,39.8µM
COc1ccccc1/C=C1\C(=O)NC(=S)N(c2ccccc2)C1=O,28.2µM,–,–,–,–,28.2µM
O=C1NC(=O)C(=Cc2ccccc2OCCOc2ccc([N+](=O)[O-])cc2)C(=O)N1,89.1µM,?,–,–,–,15.8µM
CC[C@@]1(c2ccc(N)cc2)CCC(=O)NC1=O,·,·,·,·,·,–[12.7 µM]
Cc1c(N=Nc2c(O)[nH]c(=S)[nH]c2=O)c(=O)n(-c2ccccc2)n1C,12.6µM,4.47µM,-83.8,–,-93.0,2µM
CC(C)(C)OC(=O)N1CC(O)CC1C(=O)OCC(=O)c1ccc(-c2ccccc2)cc1 (stereo not drawn),?,–,–,–,–,?
CC(=O)O[C@H]1C[C@@H]2CC[C@@H]3[C@H](CC[C@@]4(C)[C@H]3C[C@H]([N+]3(C)CCCCC3)[C@@H]4OC(C)=O)[C@@]2(C)C[C@@H]1[N+]1(C)CCCCC1,–,·,–,–,–,–
Cc1ccc(-n2c(O)c(/C=C/C=Nc3ccccc3)c(=O)[nH]c2=O)cc1,–,–,–,–,–,?
CC1C2Cc3ccc(O)cc3[C@]1(C)CCN2CCc1ccccc1 (stereo partly drawn),?,·,–,–,–,·
Nc1c(C(=O)Nc2ccc(Cl)c(C(F)(F)F)c2)sc2nc3c(cc12)N1CCC3CC1,–,–,·,–,·,–
O=P1(c2ccccc2)Nc2ccccc2N1c1ccccc1 (stereo not drawn),50.1µM,·,–,?,–,·
COc1ccc(CN2CCN(C(=O)Cc3ccccc3)CC2)c(OC)c1,2µM,56.2µM,–,?,–,20µM
SMILES,JMJD2A Tudor inh,BAZ2B inh,Six1-Eya2 blk,HP1b chromo inh,CtBP-E1A inh,G9a block
C[n+]1cc(P(=S)(c2ccccc2)c2ccccc2)n2ccccc21,–,·,·,·,·,·
CCCOc1ccc(C(=O)NC(=S)N2C[C@H]3C[C@H](C2)c2cccc(=O)n2C3)cc1,?,–,–,–,–,11µM
CC1=NNC(=O)C1Br (stereo not drawn),89.1µM,·,–,14.1µM,–,·
CC[C@H](C)[C@H](NC(=O)[C@@H]1CCCN1C(=O)[C@H](CCC(=O)O)NC(=O)[C@@H](NC(=O)[C@H](Cc1ccccc1)NC(=O)[C@@H]1CCCN1C(=O)[C@@H](N)Cc1ccc(O)cc1)C(C)C)C(=O)O,·,·,·,·,·,–
CCOC(=O)N1CC(C)N(/[N+]([O-])=N/Oc2ccc([N+](=O)[O-])cc2[N+](=O)[O-])CC1C (stereo not drawn),89.1µM,·,·,–,·,·
Cc1ccc(C(O)P(=O)(OCCC(C)C)c2ccc(N(C)C)cc2)cc1 (stereo not drawn),–,?,–,–,–,–[2.33 µM]
COc1ccccc1CN1CCN(C(=O)COc2ccccc2)CC1,3.2µM,?,–,?,–,?

# From PubChem BioAssay
